Assay [1] in a line: NCI Yeast Anticancer Drug Screen. Data for the rad50 strain (AID 155).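 Further: 0% = growth of vehicle-only cultures of the same strain.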 The following applies: S. cerevisiae rad50 strain growth inhibition; at 50.0 µM; stronger effect = higher value. The essentials: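 Cells are treated with compound, grown, and their growth is then scored against vehicle-only cultures of the same repair-deficient yeast strain.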
A short description of assay [2]: NCI Yeast Anticancer Drug Screen. Data for the mec2-1 strain (AID 157). The following applies: S. cerevisiae mec2-1 strain, at 50.0 µM, stronger effect = higher value. The essentials: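 Each compound was tested on mec2-1 yeast, a strain altered in DNA damage repair or cell cycle control. Growth inhibition is reported relative to vehicle.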
Assay [3] can be described thus: NCI Yeast Anticancer Drug Screen. Data for the sgs1 mgt1 strain (AID 161).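 Further: 0% = growth of cultures given vehicle only.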 Conditions: S. cerevisiae sgs1 mgt1 strain, at 50.0 µM, stronger effect = higher value. The essentials:
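Read-out: growth inhibition vs vehicle controls. Cells: mutant yeast strain deficient in DNA damage repair.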

Assay [4] can be described thus: NCI Yeast Anticancer Drug Screen. Data for the cln2 rad14 strain (AID 165).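 Further: 0% = growth equal to vehicle treated cultures.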 Conditions: S. cerevisiae cln2 rad14 strain, at 50.0 µM, stronger effect = higher value. The essentials:
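Test compounds were added to cln2 rad14 yeast cultures; inhibition of growth was then determined by comparison with vehicle treatment.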

Assay [5] is described as follows: NCI Yeast Anticancer Drug Screen. Data for the bub3 strain (AID 167). Conditions: S. cerevisiae bub3 mutant strain, at 50.0 µM, stronger effect = higher value. The essentials:
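Part of a panel of yeast mutants defective in DNA damage repair or cell cycle regulation. Each strain is grown with compound, and inhibition is calculated relative to solvent-treated cultures.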

A short description of assay [6]: NCI Yeast Anticancer Drug Screen. Data for the mlh1 rad18 strain (AID 175). Conditions: S. cerevisiae mlh1 rad18 strain growth inhibition; at 50.0 µM; stronger effect = higher value. A digest of the protocol:
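Inhibition values reflect reduced growth of mutant yeast versus vehicle-treated controls following compound exposure; the mutations affect DNA damage repair.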

Structures are written as SMILES. About 79,000 compounds went through this panel and 15% of them were active in at least one assay; those are over-represented in the sample as a whole. Values without a mark were called inactive. The source made the active and inactive calls. No stated cut-off is given here; in the data, active means growth inhibition above about 70%; inactive means the rest.

`COc1c(CC=C(C)C)c(O)c(C(CC(C)C)c2c(O)c(CC=C(C)C)c(O)c(C(C)=O)c2O)c(O)c1C(C)=O` (stereo unspecified): the growth inhibition is 32.9% in assay [1]; 41.5% in assay [2]; 34% in assay [3]; 41.3% in assay [4]; 38.5% in assay [5]; 31.1% in assay [6].

Turning to `CC(C)SCCC#N`, the growth inhibition in assay [1] was 13%; in assay [2], -8.55%; in assay [3], -13.1%; in assay [4] it was -5.5%; in assay [5] it was -3.7%; in assay [6] it was -4.75%.

For the compound `NNC(=O)C1CCC(=O)N1S(=O)(=O)c1ccccc1` (stereo unspecified), the growth inhibition in assay [1] is -14%; in assay [2], -12.1%; in assay [3] it was -22%; in assay [4], 8.95%; in assay [5] it was -2.25%; in assay [6], -25.6%.

For the compound `CC1CCCCC1(C)O` (stereo unspecified), the growth inhibition is 23.9% in assay [1]; 34.6% in assay [2]; -19.4% in assay [3]; 1.75% in assay [4]; 9% in assay [5]; 11.4% in assay [6].

As for `O=C(/C=C/c1ccc(O)cc1)c1ccc2c(c1)OCO2`, the growth inhibition was 8.05% in assay [1]; 23.3% in assay [2]; 25.8% in assay [3]; -1.55% in assay [4]; 43% in assay [5]; 43.8% in assay [6].

In the case of `Nc1ccccc1C(=O)ONC(=O)c1ccccc1`, the growth inhibition in assay [1] was 99.5% (active); in assay [2], 99.6% (active); in assay [3] it was 99.5% (active); in assay [4], 99% (active); in assay [5], 99.3% (active); in assay [6], 99.3% (active).

In the case of `Cc1ccccc1NCS(=O)(=O)O`, the growth inhibition was 18.2% in assay [1]; -18.3% in assay [2]; 13.2% in assay [3]; -6.35% in assay [4]; -14.8% in assay [5]; 4.6% in assay [6].

Take `O=C1CC2(CCCCC2)C(=O)N1c1cc([N+](=O)[O-])ccn1`: the growth inhibition is 25.4% in assay [1]; 14.7% in assay [2]; 0.8% in assay [3]; 17.6% in assay [4]; 10% in assay [5]; 19.8% in assay [6].

On to `CCCCCCCCCCCCCCCCCC(CCCCCCCC)CCCCCCCC`, for which the growth inhibition was -5.15% in assay [1]; 0.65% in assay [2]; -30.8% in assay [3]; 3.3% in assay [4]; 0.25% in assay [5]; 23.6% in assay [6].

As to `CCCCOC(=O)C1C=C(N)CCC1` (stereo unspecified), the growth inhibition is 12.8% in assay [1]; 6.8% in assay [2]; -3.35% in assay [3]; -32.6% in assay [4]; -9.05% in assay [5]; -16.4% in assay [6].

`CCCCOC(=O)C(=O)/C(=C\n1c(=S)[nH]c2cc(C)ccc21)C(=O)C=C(C)C`: the growth inhibition in assay [1] was -15.6%; in assay [2], -22%; in assay [3], 3.05%; in assay [4], -22.4%; in assay [5], -10.7%; in assay [6] it was -28.1%.

As to `COc1cc(NC(=O)CCN2CCOCC2)c2ncccc2c1`, the growth inhibition in assay [1] is 41.6%; in assay [2] it was 3.6%; in assay [3], 12.8%; in assay [4], -29.4%; in assay [5], 18.9%; in assay [6], 43%.

In the case of `CN(C)c1ccc(/C=N/NC(=O)NN)cc1`, the growth inhibition is 6.2% in assay [1]; -12.3% in assay [2]; -23.3% in assay [3]; -2.85% in assay [4]; -2.15% in assay [5]; -15.9% in assay [6].

Take `O=S(=O)(Oc1ccc(Cl)cc1)c1cccc(S(=O)(=O)Oc2ccc(Cl)cc2)c1`: the growth inhibition was 12.8% in assay [1]; 1.6% in assay [2]; -2.65% in assay [3]; -5.55% in assay [4]; 5.5% in assay [5]; 1.8% in assay [6].

On to `CCCCCCCCCCCCCCCCC1=C(C(=O)OC)NC(N)=NC1O` (stereo unspecified), for which the growth inhibition in assay [1] was 29%; in assay [2] it was 0.25%; in assay [3], -20.8%; in assay [4] it was -10.1%; in assay [5], 4.7%; in assay [6], 22.1%.

Consider `Cc1ccc(NC(=O)COc2cc(Cl)c(Cl)cc2Cl)c([N+](=O)[O-])c1`, for which the growth inhibition was -28.9% in assay [1]; -4.8% in assay [2]; -11.8% in assay [3]; -0.55% in assay [4]; -0.2% in assay [5]; -0.4% in assay [6].

As for `CS(=O)(=O)OC[C@H](NC(=O)c1ccccc1)[C@H](COS(C)(=O)=O)NC(=O)c1ccccc1`, the growth inhibition in assay [1] is 6.5%; in assay [2], 9.3%; in assay [3], 18.4%; in assay [4], 9.9%; in assay [5], -9.85%; in assay [6], 15.3%.

As to `CC(=O)OC(C)/C=C\C#N` (stereo unspecified), the growth inhibition was -17.9% in assay [1]; 14.3% in assay [2]; 5.25% in assay [3]; -2.65% in assay [4]; 0.35% in assay [5]; 37.8% in assay [6].

Consider `Nc1ccnc2n[nH]nc12`, for which the growth inhibition is -3.7% in assay [1]; -2% in assay [2]; -19.1% in assay [3]; -9.05% in assay [4]; 5.05% in assay [5]; -26.8% in assay [6].

As to `O=[N+]([O-])c1cccc(/C=N\O)c1`, the growth inhibition in assay [1] is -17.8%; in assay [2] it was -8.45%; in assay [3], -9.9%; in assay [4], -7.45%; in assay [5], -1.2%; in assay [6], -8.4%.

As for `CCCCN1CSC(=S)N(CCCC)C1`, the growth inhibition was 39.5% in assay [1]; 45.5% in assay [2]; 59.2% in assay [3]; -10.4% in assay [4]; 51.4% in assay [5]; 37% in assay [6].

The values above are taken from PubChem BioAssay (NCI).
